From PubChem BioAssay
VLA-4 inh: inhibition in a human VLA-4 binding assay; VLA-4 expressing cells, ligand binding flow cytometry; inhibition, % (about 7 µM as worked out from the volumes in the protocol); actives 0.2% (n = 330,000); in the data active = inhibition above about 50%
Target sequence (P13612 whole entry, looked up): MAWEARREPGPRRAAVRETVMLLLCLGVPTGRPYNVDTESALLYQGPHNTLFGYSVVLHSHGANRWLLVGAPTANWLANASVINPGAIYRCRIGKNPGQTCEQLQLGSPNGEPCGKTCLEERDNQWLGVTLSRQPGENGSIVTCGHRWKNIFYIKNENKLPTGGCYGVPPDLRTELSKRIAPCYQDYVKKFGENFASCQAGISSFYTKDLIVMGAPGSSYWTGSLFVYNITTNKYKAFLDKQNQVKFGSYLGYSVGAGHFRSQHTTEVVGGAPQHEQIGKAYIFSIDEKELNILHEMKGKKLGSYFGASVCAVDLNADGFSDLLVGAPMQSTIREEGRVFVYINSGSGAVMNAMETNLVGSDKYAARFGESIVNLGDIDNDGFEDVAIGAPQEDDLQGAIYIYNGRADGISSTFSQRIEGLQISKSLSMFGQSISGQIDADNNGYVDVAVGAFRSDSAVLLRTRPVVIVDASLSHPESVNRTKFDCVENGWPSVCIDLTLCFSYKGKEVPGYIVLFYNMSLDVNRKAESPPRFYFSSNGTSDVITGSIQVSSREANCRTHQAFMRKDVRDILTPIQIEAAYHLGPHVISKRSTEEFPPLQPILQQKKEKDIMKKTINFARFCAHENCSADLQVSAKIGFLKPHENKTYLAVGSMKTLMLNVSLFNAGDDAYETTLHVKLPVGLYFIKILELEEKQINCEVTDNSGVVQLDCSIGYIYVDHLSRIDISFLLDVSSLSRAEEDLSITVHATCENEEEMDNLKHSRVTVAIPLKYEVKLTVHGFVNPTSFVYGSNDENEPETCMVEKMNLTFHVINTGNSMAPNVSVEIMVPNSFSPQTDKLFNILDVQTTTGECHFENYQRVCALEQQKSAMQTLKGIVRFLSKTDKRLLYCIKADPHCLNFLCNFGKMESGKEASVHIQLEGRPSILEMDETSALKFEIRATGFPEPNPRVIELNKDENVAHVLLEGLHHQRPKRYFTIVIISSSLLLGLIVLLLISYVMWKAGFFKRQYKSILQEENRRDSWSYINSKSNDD
AGP1 TOR yeast: yeast TOR pathway AGP1-GFP modulation | S. cerevisiae AGP1-GFP multiplex flow cytometry, 3 h; GFP as percent of DMSO wells | GFP response vs DMSO, % at 10 µM | actives 0.02% (n = 320,000) | AID 2066;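 active = GFP response relative to DMSO above a set limit, near screen average plus 3 SD, cut at about 150% in these data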;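 note: median GFP channel fluorescence of the gated AGP1 strain per well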
CIT2-GFP yeast: alters CIT2-GFP fluorescence in TOR pathway yeast screen; S. cerevisiae CIT2-GFP strain, flow cytometry, 3 h; 100 means same as DMSO wells; GFP response vs DMSO, % at 10 µM; actives 0.065% (n = 320,000);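 active = GFP response relative to DMSO above a set limit, near the screen mean plus 3 SD, cut at about 150% in these data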;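 note: ratio of well median GFP fluorescence to mean of DMSO wells on the plate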
MEP2 TOR yeast: modulators of TOR pathway MEP2-GFP in S. cerevisiae; GFP response vs DMSO, % at 10 µM; S. cerevisiae MEP2-GFP strain, flow cytometry GFP, 3 h; 100% = DMSO control level; actives 0.51% (n = 330,000);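 active = GFP response versus DMSO above a set limit, roughly screen mean plus 3 SD, cut at about 180% in these data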;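 note: median GFP fluorescence of the barcode-gated MEP2-GFP cells per well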
LAP4 TOR yeast: yeast TOR pathway LAP4-GFP modulation. actives 0.34% (n = 320,000). AID 2023. S. cerevisiae LAP4-GFP multiplex, flow cytometry GFP, 3 h; median GFP as percent of DMSO wells. GFP response vs DMSO, % at 10 µM;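 active = GFP response vs DMSO above a set limit, about the screen mean plus 3 SD, cut at about 150% in these data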
RPL19A-GFP yeast: alters RPL19A-GFP fluorescence in TOR pathway yeast screen | actives 0.3% (n = 330,000) | S. cerevisiae RPL19A-GFP strain, flow cytometry, 3 h; hits give low values | percent response vs DMSO, % at 10 µM;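 active = percent response vs DMSO below 50%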;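 note: median channel GFP fluorescence of the barcoded RPL19A-GFP strain; ratio of sample median GFP to plate DMSO average so 100% = DMSO; lower means less RPL19A-GFP as with rapamycin TOR inhibition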
LAP4-GFP pick2: second confirmation of modulators of TOR reporter LAP4-GFP in yeast | shares compounds with LAP4 TOR yeast | S. cerevisiae LAP4-GFP strain, flow cytometry GFP, 3 h | GFP response vs DMSO, % at 10 µM | actives 20% (n = 590) | AID 2621;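 active = GFP signal as percent of the solvent control above about 150%, meaning raised reporter expression, limit read from the data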;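 note: ratio of well median GFP fluorescence to plate DMSO mean so 100% = DMSO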
MEP2-GFP pick2: reconfirmed MEP2-GFP TOR pathway modulator in yeast | actives 10% (n = 590) | S. cerevisiae MEP2-GFP strain, flow cytometry GFP, 3 h | GFP response vs DMSO, % at 10 µM | shares compounds with LAP4 TOR yeast;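 active = GFP signal above 150% of the solvent control wells, that is a rise of more than half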;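 note: median channel GFP fluorescence of all gated yeast cells per well; ratio of median GFP to plate DMSO average so 100% = DMSO level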
RPL19A-GFP pick2: second confirmation of modulators of TOR reporter RPL19A-GFP in yeast. shares compounds with LAP4 TOR yeast. S. cerevisiae RPL19A-GFP strain, flow cytometry GFP, 3 h; hits give low values; 100% means same as DMSO wells. GFP response vs DMSO, % at 10 µM. actives 3% (n = 590);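 active = under 65% GFP response relative to DMSO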;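 note: median GFP channel fluorescence per well over the all cells gate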
CIT2-GFP pick2: second confirmation of modulators of TOR reporter CIT2-GFP in yeast. actives 8% (n = 590). GFP response vs DMSO, % at 10 µM. S. cerevisiae CIT2-GFP strain, flow cytometry GFP, 3 h; DMSO control wells read 100%. shares compounds with LAP4 TOR yeast;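 active = GFP response vs DMSO above about 150%, limit read from the data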;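 note: median green fluorescence per well over all gated yeast cells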
AGP1-GFP pick2: second confirmation of modulators of TOR reporter AGP1-GFP in yeast | shares compounds with LAP4 TOR yeast | S. cerevisiae AGP1-GFP strain, flow cytometry GFP, 3 h | percent response vs DMSO, % at 10 µM | 590 tested, under 10 active | AID 2643;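 active = over 150 percent of DMSO response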;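 note: median GFP channel fluorescence over all cells without mother daughter split; sample median GFP divided by mean DMSO control so 100% equals DMSO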
Yeast autofluor: compound is autofluorescent in yeast s288c cells | 610 tested, under 10 active | S. cerevisiae s288c, 520 nm autofluorescence, flow cytometry, 3 h; hits give high values; zero means same as solvent-only cells | shares compounds with LAP4 TOR yeast | fluorescence change (kMESF span) at 33 µM;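 active = fluorescence span over the dose series, or activity score, above about 33, limit read from the data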
Yeast autofl DR: TOR screen hit shows autofluorescence in yeast s288c; shares compounds with LAP4 TOR yeast; S. cerevisiae s288c parental, compound autofluorescence, flow cytometry, 3 h; fluorescence change (span) at 33 µM; 110 tested, under 10 active;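 active = fluorescence change span, or the activity score built from it, above 25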
TORC1 bypass gr: compounds blocking wildtype yeast growth but not TORC1 bypass cells | 120 tested, under 10 active | shares compounds with LAP4 TOR yeast | growth rating (0-3) at 30 µM | S. cerevisiae BY4741 spot growth rating, 48-72 h; hits give low values;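 active = growth rating at most 1 for wild type yeast while the TORC1 bypass strain still grows fully, rated 3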
Active calls of the source: *; i = inactive; ? = inconclusive; . = no result given; [ ] = dose if it differs, or a comment. Shown are actives, neighbours in structure and some others; about 1.1% of the full set was active somewhere.

SMILES | VLA-4 inh | AGP1 TOR yeast | CIT2-GFP yeast | MEP2 TOR yeast | LAP4 TOR yeast | RPL19A-GFP yeast | Yeast autofluor | others
CSc1nc(C)cc(-c2cc(C(=O)Nc3ccccc3)on2)n1 | 4.5 | 87.3 | 92.6 | 88.8 | 113.1 | 96.1 | . | LAP4-GFP pick2=105.8;MEP2-GFP pick2=114.8;RPL19A-GFP pick2=101.9;CIT2-GFP pick2=99.5;AGP1-GFP pick2=96.9
O=C(CC1C(=O)NCCN1CCCc1ccccc1)NCCc1ccccc1Cl (stereo not drawn) | -3.1 | 105.4 | 121.4 | 109.8 | 100.6 | 101.9 | .
COc1ccc(/C(C)=N/Nc2ccccc2Cl)c(O)c1 | 6.8 | 46.3 | 96.6 | 145.9 | 94.5 | 63.3 | . | LAP4-GFP pick2=98.1;MEP2-GFP pick2=108.2;RPL19A-GFP pick2=106.5;CIT2-GFP pick2=108.6;AGP1-GFP pick2=97.4
O=C(NCc1ccc2c(c1)OCO2)c1nc(S(=O)(=O)Cc2ccccc2)ncc1Cl | -16.5 | 117.8 | 107.9 | 102.0 | 174.7* | 92.3 | -0.21
COc1ccc(-n2ncc(C(C)NS(=O)(=O)c3cc(F)ccc3C)c2C)cc1 (stereo not drawn) | 4.9 | 103.4 | 116.2 | 104.5 | 80.3 | 127.1 | .
COCc1c(C(=O)N2CCN(CCOc3ccccc3)CC2)oc2ccccc12 | 12.3 | 102.4 | 104.8 | 112.7 | 106.1 | 107.5 | .
CC(=O)NC(=S)Nc1ccc(-c2nc3ccc(C)cc3s2)cc1 | 10.7 | 96.4 | 92.4 | 102.6 | 93.8 | 96.1 | .
CC/C(=N/NC(=O)CNc1ccc(Cl)cc1C)c1ccccc1 | -3.3 | 15.2 | ? | 480.9*[may fluoresce violet] | 87.0 | 77.5 | .
CCN1C(=O)[C@H]2[C@@H](c3ccc(C)cc3)N3C(=O)N(c4cccc(F)c4)C(=O)[C@@]3(C)[C@H]2C1=O | -3.5 | 72.7 | 62.9 | 90.5 | 124.6 | 88.1 | .
O=c1c2cnn(-c3ccccc3)c2ncn1Cc1ccco1 | -7.9 | 77.2 | 52.0 | 98.6 | 120.7 | 63.9 | 0.1 | LAP4-GFP pick2=129.8;MEP2-GFP pick2=99.8;RPL19A-GFP pick2=99.0;CIT2-GFP pick2=98.4;AGP1-GFP pick2=93.1
CC(C)n1c(CN2CCN(C(=O)c3ccco3)CC2)nc2c1c(=O)n(C)c(=O)n2C | 10.0 | 104.9 | 106.7 | 94.6 | 91.3 | 106.7 | .
CCOc1ccc(N(CC(=O)NC2CC2)S(=O)(=O)c2ccc(C)cc2)cc1 | 3.6 | 104.7 | 96.4 | 108.0 | 114.5 | 101.7 | .
O=C(/C=C/c1ccc(Cl)cc1)c1cccnc1 | 14.2 | 40.1 | 55.3 | 93.8 | 87.8 | 57.7 | . | LAP4-GFP pick2=111.2;MEP2-GFP pick2=108.3;RPL19A-GFP pick2=100.4;CIT2-GFP pick2=111.2;AGP1-GFP pick2=94.0
O=C(CC(=O)Nc1cc(Cl)ccc1Cl)Nc1cc(Cl)ccc1Cl | -4.5 | 100.0 | 105.2 | 98.4 | 93.4 | 97.2 | .
CC1=NNC(=O)/C1=C\c1cn(-c2ccccc2)nc1-c1cccs1 | 21.8 | 88.0 | 93.8 | 107.6 | 262.6* | 92.5 | 3.03
CS(=O)(=O)c1nc(-c2ccccc2)cc(C(F)(F)F)n1 | 33.8 | 110.7 | 79.8 | 141.8 | 160.1* | 86.2 | 0.51
O=C(COc1ccccc1)NNC(=S)NC(=O)c1ccc(Cl)cc1Cl | 4.3 | 98.2 | 92.0 | 119.0 | 219.3* | 108.5 | 1.41 | LAP4-GFP pick2=259.5*;MEP2-GFP pick2=185.2*;RPL19A-GFP pick2=83.3;CIT2-GFP pick2=122.4;AGP1-GFP pick2=117.5
Cn1c(SCC(=O)NCc2ccccc2)ncc(C(=O)Nc2ccccc2)c1=O | 25.6 | 98.2 | 98.9 | 106.0 | 93.8 | 103.3 | .
CC(C)OC(=O)CSc1nc2ncccc2[nH]1 | -2.6 | 107.0 | 97.0 | 93.4 | 171.3* | 93.5 | . | LAP4-GFP pick2=98.1;MEP2-GFP pick2=103.2;RPL19A-GFP pick2=98.8;CIT2-GFP pick2=105.2;AGP1-GFP pick2=101.3
CCCc1cc(=O)oc2cc(C)cc(OCC(=O)NCc3ccncc3)c12 | -0.6 | 20.4 | 94.4 | 112.5 | 90.8 | 91.4 | .
O=C1Nc2ccccc2/C1=C/c1cnc(-c2ccccc2)[nH]1 | -61.1 | 116.1 | 161.3* | 183.8* | 169.2* | 119.9 | . | LAP4-GFP pick2=111.2;MEP2-GFP pick2=141.5;RPL19A-GFP pick2=102.5;CIT2-GFP pick2=133.5;AGP1-GFP pick2=99.8
CSCCC(NC(=O)c1ccccc1)C(=O)OCC(=O)NCc1ccco1 (stereo not drawn) | -10.9 | 100.6 | 104.4 | 103.8 | 100.4 | 100.1 | .
COc1cc(C(=O)O/N=C2/C=C(C)C(=O)C=C2C)cc(OC)c1OC | -4.3 | 100.2 | 99.3 | 97.3 | 95.4 | 104.8 | .
CCN1/C(=C/c2ccc3cc(C)ccc3[n+]2CC)Sc2ccc3sccc3c21 | i | 123.6 | 366.2* | 588.5* | 299.5* | 90.0 | 8.77
Nc1ccc(N=Nc2ccccc2)c2ccccc12 | 0.2 | 104.9 | 108.2 | 104.6 | 102.1 | 97.6 | .
CCCCCN(C(=O)CCC(=O)OC(C)C(=O)Nc1cccc(C#N)c1)c1c(N)n(CCCC)c(=O)[nH]c1=O (stereo not drawn) | 3.8 | 111.8 | 112.9 | 108.1 | 102.4 | 105.0 | .
N#Cc1ccccc1N1CCN(C(=O)c2ccc(NC(=O)c3ccc(Br)o3)cc2)CC1 | 12.7 | 79.0 | 78.4 | 89.3 | 128.0 | 95.5 | .
COc1ccc(OC)c(C(C)NC(=O)C(C)n2cc([N+](=O)[O-])cn2)c1 (stereo not drawn) | 19.9 | 97.5 | 97.8 | 96.1 | 98.9 | 97.7 | .
c1ccc(SCc2nc(-c3cccnc3)no2)cc1 | 7.4 | 88.2 | 100.4 | 93.7 | 110.0 | 93.9 | .
Cc1nn(C)c(C)c1NC(=S)Nc1ccc(S(=O)(=O)Nc2ncccn2)cc1 | 1.0 | 95.0 | 95.2 | 96.8 | 70.8 | 106.0 | .
